We go through 40 compounds from PubChem BioAssay (EPA / NIEHS).

Structures are written as SMILES. Activity calls are given as the source filed them. The calls were made as follows: active = hit-call score of the fitted dose curve at least 0.9, where 1 is the maximum; inactive = score below 0.9.

The nature of this test: APR_HepG2_MitoMass_1hr: Apredica 1-hour HepG2 Assay for Mitochondrial Mass (AID 2282674). Conditions: high-content imaging, actives raise or lower the signal. The method, then:
APR_HepG2_1hr is a cell-based, multiplexed-readout assay that uses HepG2, a human liver cell line, with measurements taken at 1 hour after chemical dosing in a 384-well plate.APR_HepG2_MitoMass_1hr is one of 10 assay component(s) measured or calculated from the APR_HepG2_1hr assay. It is designed to make measurements of cell phenotype, a form of morphology reporter, as detected with fluorescence intensity signals by HCS Fluorescent Imaging technology.Data from the assay component APR_HepG2_MitoMass_1hr was analyzed into 1 assay endpoint. This assay endpoint, APR_HepG2_MitoMass_1hr, was analyzed with bidirectional fitting relative to DMSO as the negative control and baseline of activity. Using a type of morphology reporter, gain or loss-of-signal activity can be used to understand changes in the signaling. Furthermore, this assay endpoint can be referred to as a primary readout, because this assay has produced multiple assay endpoints where this one serves a signaling function. To generalize the intended target to other relatable targets, this assay endpoint is annotated to the cell morphology intended target family, where the subfamily is organelle conformation.
Cells were treated with dimethyl sulfoxide (DMSO) as a solvent control at a final concentration of 0.5% v/v or with compounds in DMSO with a resulting final DMSO concentration of 0.5% v/v. Compound treatment was done at concentrations of 0.39, 0.78, 1.56, 3.12, 6.24, 12.5, 25, 50, 100, and 200 uM in duplicate on each plate. Cells were treated with compounds for 1, 24, or 72 hr. Carbonyl […] m-chloro-phenylhydrazone (CCCP) and taxol were used as positive controls for mitochondrial function and cytoskeletal stability, respectively; DMSO served as the negative control for this experiment. Cells were fixed by the direct addition of 50 uL formaldehyde in Hank's Balanced Salt Solution (HBSS) to a final concentration of 3.7%. After incubation in the fixation medium for 30 min at room temperature (293-298 K), cells were rinsed twice with HBSS and treated with cell permeabilization buffer (16 uL of 0.5% Triton X-100) for 10 min at room temperature (293-298 K) before labeling. For mitochondrial membrane potential and mitochondrial measurements, pre-fixed cells were incubated with 50 uL of MitoTracker Red CMXRos (Invitrogen) at a concentration of 250 nM for 30 min before fixation. In the remaining cases, post-fixed cells were labeled by incubation with a multiplexed mixture of primary antibodies in HBSS for 60 min at room temperature (293-298 K) to detect immunoreactivity of c-Jun (1:500), phospho-histone H3 (1:100), phospho-histone H2A.x (1:200), p53 (1:400), alpha-tubulin (1:200) and Hoechst 33342 (2 ug/mL). Cells were labeled for multiplexed imaging on two separate plates: a) Hoechst 33342, MitoTracker Red, phospho-histone H3, and alpha-tubulin, and b) Hoechst 33342, phospho-histone H2A.x, and c-Jun. A final rinse with HBSS (50 uL) was performed before analysis. The primary and secondary antibodies for the proteins were phospho-histone H3 (rabbit anti-phospho-histone H3 and FITC-donkey anti-rabbit IgG), phospho-histone H2A.x (mouse anti-phospho-histone H2A.x and FITC-donkey anti-mouse IgG), c-Jun (rabbit anti-phospho-c-Jun and Cy3-donkey anti-rabbit IgG), p53 (sheep anti-p53 and Cy5-donkey anti-sheep IgG), alpha-tubulin (mouse anti-alpha-tubulin and Cy5-donkey anti-mouse IgG). These antibodies are available as the CellCiphr HepG2 assay kit (Millipore).Digital images of each well were captured using a Cellomics ArrayScan VTI (Thermo Scientific Cellomics) (0.8 NA objective, 0.63x optical coupler, and XF-93 filter set) at 20x magnification. The images were acquired using the autofocus feature of the ArrayScan instrument, which entails the following steps. First, the camera focuses on channel 1 (Hoechst 33342), where nuclei are identified. Second, a Z offset of 1 um is used for capturing mitochondria (MitoTracker Red). Third, a Z offset of -2 um is used for capturing the cytoskeleton (tubulin). […]
Take `CCC(O)=C1C(=O)CC(C(=O)O)CC1=O` (stereo not given): the compound was classed as inactive.

Consider `c1ccc(Nc2ccccc2)cc1`, for which the compound was classed as inactive. Turning to `CCCCC(CC)CN1C(=O)C2C3C=CC(C3)C2C1=O` (stereo not given), the outcome was inactive.

With `CCCN(CCC)C(=O)SCC`, the compound was classed as inactive. Turning to `CCOC(=O)C(C)Oc1ccc(Oc2cnc3cc(Cl)ccc3n2)cc1` (stereo not given), the outcome was inactive. With `CCCCC(CC)COC(=O)c1ccccc1C(=O)O` (stereo not given), the result was inactive.

In the case of `CCOC(=O)NCCOc1ccc(Oc2ccccc2)cc1`, the compound was called inactive. As to `CC(C)(c1ccc(O)cc1)c1ccc(O)cc1`, the outcome was inactive. On to `CC1(C)C(C=C(Cl)Cl)C1C(=O)OCc1cccc(Oc2ccccc2)c1` (stereo not given), for which the compound was classed as inactive. Same read-out and setting: the same measure for `COC(=O)c1c(Cl)nn(C)c1S(=O)(=O)NC(=O)Nc1nc(OC)cc(OC)n1`: “inactive”. `COC(=O)c1ccccc1S(=O)(=O)NC(=O)Nc1nc(OC(F)F)cc(OC(F)F)n1`: the compound was called inactive.

A word on the AC50: it is the midpoint of the concentration-response curve, whichever way the signal moves. Consider `CCCN(CCC)c1c([N+](=O)[O-])cc(C(F)(F)F)c(N)c1[N+](=O)[O-]`, for which the AC50 was 158 µM (active).

Regarding `CCN(CC)C(=O)c1cccc(C)c1`, the result was inactive. As to `Cc1nn(C)c(Oc2ccccc2)c1C=NOCc1ccc(C(=O)OC(C)(C)C)cc1`, the compound was classed as inactive. Consider `CCOC(=O)COc1cc(-n2ncc(C(F)(F)F)c(C)c2=O)c(F)cc1Cl`, for which the outcome was inactive. Consider `COC(=O)c1cccc(C)c1S(=O)(=O)NC(=O)Nc1nc(OCC(F)(F)F)nc(N(C)C)n1`, for which the call was inactive. Take `CN(C)C(=O)Nc1ccc(Cl)c(Cl)c1`: the compound was called inactive. As to `COC(=O)c1ccc(I)cc1S(=O)(=O)NC(=O)Nc1nc(C)nc(OC)n1`, the compound was classed as inactive. As to `Oc1ccc(C(c2ccc(O)cc2)C(Cl)(Cl)Cl)cc1`, the call was inactive. `CCCCCCC(C)OC(=O)COc1nc(F)c(Cl)c(N)c1Cl` (stereo not given): the AC50 was 64 µM (active). As to `N#CSCSc1nc2ccccc2s1`, the AC50 is 28.1 µM (active). Consider `CCC(C)OC(=O)N1CCCCC1CCO` (stereo not given), for which the result was inactive. On to `COc1c(Cl)ccc(Cl)c1C(=O)O`, for which the compound was classed as inactive.

With `CC(C)(C)[C@@H](O)[C@@H](Cc1ccc(Cl)cc1)n1cncn1`, the compound was called inactive. On to `CCN(Cc1c(F)cccc1Cl)c1c([N+](=O)[O-])cc(C(F)(F)F)cc1[N+](=O)[O-]`, for which the call was inactive. For `CCCCOC(=O)C(C)Oc1ccc(Oc2ccc(C(F)(F)F)cn2)cc1` (stereo not given), the compound was classed as inactive. Regarding `CCCOC(=O)c1ccc(C(=O)OCCC)nc1`, the result was inactive.

`COCCO`: the outcome was inactive. Consider `CCSC(=O)N(CC(C)C)CC(C)C`, for which the outcome was inactive.

Take `COC(=O)c1ccc(CNS(C)(=O)=O)cc1S(=O)(=O)NC(=O)Nc1nc(OC)cc(OC)n1`: the call was inactive. `CCOC(=O)[C@H](C)Oc1ccc(Oc2nc3ccc(Cl)cc3o2)cc1`: the compound was classed as inactive. On the same count and under the same terms, the same measure for `COc1nc(C)nc(NC(=O)NS(=O)(=O)c2ccccc2OCCCl)n1`: “inactive”. `CCCCOCCOCCOCc1cc2c(cc1CCC)OCO2`: the compound was classed as inactive. For the compound `O=C(Nc1ccc([N+](=O)[O-])cc1Cl)c1cc(Cl)ccc1O`, the compound was classed as inactive. On the same count and under the same terms, the result for `CCCCOC(=O)[C@@H](C)Oc1ccc(Oc2ccc(C(F)(F)F)cn2)cc1` reads “inactive”; that for `S=C([S-])NCCNC(=S)[S-].[Mn+2]`, “inactive”; that for `CCCOC(=O)NCCCN(C)C`, “inactive”. Consider `CCCCCOC(=O)COc1cc(N2C(=O)C3=C(CCCC3)C2=O)c(F)cc1Cl`, for which the outcome was inactive.

With `c1ccc2[nH]c(-c3cscn3)nc2c1`, the result was inactive. Regarding `OB(O)O`, the compound was called inactive.
